Records with an inconclusive call do not appear. Calls of active or inactive are those of the source. The call rests on the fitted dose curve; in most records, active means well fitted curve in the direction sought with a large enough effect; inconclusive means small, poorly fitted or top-dose-only effect, or another doubt; inactive means no such curve, though single readings can be large or run the other way.
The compounds below were run against Isocitrate dehydrogenase [NADP] cytoplasmic (Homo sapiens) (UniProt O75874) (assay: qHTS for Inhibitors of mutant isocitrate dehydrogenase 1 (IDH1): WT assay for probe SAR). Conditions: WT IDH1 enzyme, NADPH diaphorase/resazurin fluorescence; series mostly up to 100 µM.
Description: Malignant glioblastomas (WHO grade IV), including primary and secondary glioblastomas, are among the most lethal with a median survival of one year, and unfortunately they are also the most prevalent type of brain tumors. By and large the standard of care of gliomas remains the use of the oral alkylating agent temozolomide and radiotherapy following surgical tumor resection. There is an urgent unmet medical need for novel therapeutics for gliomas. IDH mutations occur in up to 70% of grade II-IV secondary glioblastomas, and IDH1 R132H is the most prevalent mutation. […] Wild-type (WT) IDH1 catalyzes the conversion of isocitrate to -ketoglutarate with the concomitant reduction of NADP+ to NADPH. In contrast, IDH1 R132H catalyzes the conversion of -ketoglutarate to 2-hydroxyglutarate (2-HG) with the concomitant oxidation of NADPH to NADP+ [5]. Recently, a second significant advancement for the field was the finding that IDH is an oncogene, and that its metabolic product 2-HG may contribute to the pathogenesis of IDH-mutated cancers. […] Although this link to cancer is tantalizing, the direct evidence of how 2-HG drives pathogenesis of gliomas and AML remains a subject of further research. The goal of this selectivity assay is to identify small-molecule inhibitors of WT IDH1 using a biochemical assay that measures product NADPH production through the use of a diaphorase/resazurin-coupled system. Inhibition of the WT IDH1 enzymatic reaction leads to a decrease in the amount of NADPH relative to a DMSO control and a concomitant decrease in the fluorescence of the diaphorase/resazurin enzyme product resorufin at 590 nm. Compounds were screened as concentration-titration series that ranged from 100 microM to 5 nM. NIH Molecular Libraries Probe Production Network [MLPCN] NIH Chemical Genomics Center [NCGC] MLSCN Grant: R03 DA032129 PI Name: Dr. Lenny Dang
Compounds or DMSO were dispensed into black, solid 96-well plates at 1 microL/well. Then, 40 microL/well enzyme buffer was dispensed in 20 mM Tris buffer, pH 7.5, containing final concentrations of 10 mM MgCl2, 20 mM NaCl, 0.05% BSA, 2 mM beta-ME and […] WT IDH1. These were incubated at RT for 60 minutes. The substrate and detection buffer (10 microL; 20 mM Tris buffer, pH 7.5, containing final concentrations of 10 mM MgCl2, 20 mM NaCl, 0.05% BSA, 0.05 mM NADP+, 0.00053 mM diaphorase, 0.04 mM resazurin and 0.07 mM isocitrate) was added to start the enzymatic reaction. The reaction progressed for 30 minutes at RT and which point 25 microL/well of 2% SDS was added as a stop solution. Following 1 minute of shaking on an oribital shaker, the fluorescence intensity was monitored on a Spectramax M5 plate reader (Ex 544, Em 590, bodipy filter). The %Activity was determined from the corrected fluorescence values. As no specific WT IDH1 inhibitors have been identified in the literature, 1x (0.65 nM) and 0x WT IDH1 enzyme controls (untreated) were included to normalize %Activity of identified inhibitors; 0x enzyme values corresponded to 100%Activity (full inhibition), while 1x WT IDH1 enzyme values were used to normalize 0%Activity (no inhibition ). Concentration-response curves were fitted to the signals arising from the resulting fluorescence. The concentration-response curves were then classified based on curve quality (r2), response magnitude and degree of measured activity, and compounds were subsequently categorized based on their curve class. […] Keywords: Isocitrate dehydrogenase, IDH1, IDH1 R132H, 2-HG, 2-hydroxyglutarate, AML, glioma, MLSMR, MLPCN, NIH Roadmap, qHTS, NCGC

Isocitrate dehydrogenase [NADP] cytoplasmic (Homo sapiens), sequence (O75874 whole entry, looked up): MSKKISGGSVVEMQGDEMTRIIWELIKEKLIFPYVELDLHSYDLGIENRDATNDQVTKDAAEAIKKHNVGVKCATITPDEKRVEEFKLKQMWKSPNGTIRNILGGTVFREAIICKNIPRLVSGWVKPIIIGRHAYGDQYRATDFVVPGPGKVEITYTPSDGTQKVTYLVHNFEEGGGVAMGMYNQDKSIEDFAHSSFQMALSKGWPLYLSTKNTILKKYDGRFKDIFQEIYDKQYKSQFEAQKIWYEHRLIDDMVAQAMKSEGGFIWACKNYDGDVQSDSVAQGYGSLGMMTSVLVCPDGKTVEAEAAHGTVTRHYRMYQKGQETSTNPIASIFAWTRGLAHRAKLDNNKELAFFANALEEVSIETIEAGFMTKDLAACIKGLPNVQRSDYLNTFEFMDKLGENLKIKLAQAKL

SMILES | outcome
Cc1ccccc1C(C(=O)NC(C)(C)C)N(C(=O)Cc1cccs1)c1cccc(F)c1 (configuration not stated) | inactive
COc1ccc(N(C(=O)Cc2cccs2)C(C(=O)NC2CCCC2)c2ccccc2C)cc1OC (configuration not stated) | inactive
Cc1nc(C)c(C(=O)N(c2cccc(F)c2)C(C(=O)NC2CCCCC2)c2ccccc2)s1 (configuration not stated) | inactive
COc1ccc(N(C(=O)C2COc3ccccc3O2)C(C(=O)NC2CCCCC2)c2ccccc2)cc1OC (configuration not stated) | inactive
COc1ccc(N(C(=O)Cn2cnc3ccccc32)C(C(=O)NC2CCCCC2)c2ccccc2)cc1 (configuration not stated) | inactive
COc1cc(OC)cc(N(C(=O)Cc2cccs2)C(C(=O)NC2CCCC2)c2ccccc2C)c1 (configuration not stated) | inactive
Cc1ccccc1C(C(=O)NC1CCCCC1)N(C(=O)c1ccccn1)c1cccc(F)c1 (configuration not stated) | inactive
COc1cccc(N(C(=O)Cc2cccs2)C(C(=O)NC2CCCC2)c2ccccc2)c1 (configuration not stated) | inactive
Cc1ccccc1C(C(=O)NC1CCCC1)N(C(=O)Cc1cccs1)c1ccccc1 (configuration not stated) | inactive
Cc1ccccc1C(C(=O)NC1CCCCC1)N(C(=O)Cc1cccs1)C(C)C (configuration not stated) | inactive
O=C(NC1CCCCC1)C(c1ccncc1)N(C(=O)Cc1cccs1)c1cccc(F)c1 (configuration not stated) | inactive
Cc1ccccc1C(C(=O)N(C)C1CCCCC1)N(C(=O)Cc1cccs1)c1cccc(F)c1 (configuration not stated) | inactive
COc1cccc(C(C(=O)NC2CCCCC2)N(C(=O)c2cccs2)c2ccc3c(c2)OCO3)c1 (configuration not stated) | inactive
Cc1ccc(C(C(=O)NC2CCCC2)N(C(=O)Cc2cccs2)c2cccc(F)c2)o1 (configuration not stated) | inactive
Cc1ccccc1C(C(=O)NCc1ccccc1)N(C(=O)Cc1cccs1)c1cccc(F)c1 (configuration not stated) | inactive
Cc1ccccc1C(C(=O)NC1CCCC1)N(C(=O)Cc1cccs1)c1ccccc1F (configuration not stated) | inactive
COc1ccc(C(C(=O)NC2CCCC2)N(C(=O)Cc2cccs2)c2cccc(F)c2)cc1OC (configuration not stated) | inactive
O=C(NC1CCCCC1)C(C1CCCC1)N(C(=O)Cc1cccs1)c1cccc(F)c1 (configuration not stated) | inactive
Cc1ccccc1C(C(=O)NC1CCCCC1)N(C(=O)CNS(=O)(=O)c1ccccc1)c1cccc(F)c1 (configuration not stated) | inactive
O=C(NC1CCCC1)C(c1ccccc1)N(C(=O)Cc1cccs1)c1cccc(F)c1 (configuration not stated) | inactive
COc1ccccc1CN(C(=O)Cc1cccs1)C(C(=O)NC1CCCCC1)c1ccccc1F (configuration not stated) | inactive
O=C(NC1CCCC1)C(c1cccs1)N(C(=O)Cc1cccs1)c1cccc(F)c1 (configuration not stated) | inactive

From PubChem BioAssay AID624021 (National Center for Advancing Translational Sciences (NCATS), 2012)
